14-3-3g Raf = modulators of 14-3-3 gamma protein binding, primary screen, biochemical, fluorescence polarization | inhibition, % at 40 µM | AID 422, 2006 | FP, 14-3-3gamma / TMR-pS259-Raf peptide binding | 0.19% of 160,000 active; in the data active = inhibition above about 30%;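 note: 0% = protein plus tracer without compound and 100% = blank with tracer alone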
Target sequence (P61981 whole entry, looked up): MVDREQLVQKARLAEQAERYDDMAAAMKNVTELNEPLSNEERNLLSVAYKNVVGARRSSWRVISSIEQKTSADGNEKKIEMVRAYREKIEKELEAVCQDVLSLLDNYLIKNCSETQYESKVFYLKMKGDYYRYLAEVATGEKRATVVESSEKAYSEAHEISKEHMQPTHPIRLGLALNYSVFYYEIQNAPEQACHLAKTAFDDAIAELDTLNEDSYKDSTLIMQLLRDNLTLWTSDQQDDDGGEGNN
Starred values were filed as active, the others as inactive. Shown is part of a subset that was picked to be rich in hits.

SMILES	14-3-3g Raf
COc1ccccc1N1C(=S)NC2c3cc([N+](=O)[O-])ccc3OC1(C)C2C (stereo unspecified)	1.4
Cn1cnc2cc(NCc3ccccn3)ccc21	3.1
CCOc1cccc(C2Nc3ccccc3-c3nnc(SC)nc3O2)c1OC (stereo unspecified)	-1.1
COc1ccc2oc(=O)c(C(=O)C[n+]3ccc(N(C)C)cc3)cc2c1	40.7*
COc1ccc(N2CCN(CCNC(=O)c3cccn4c(=O)c5ccc(Cl)cc5nc34)CC2)cc1	-10.0
C=C1N(c2ccc(C)cc2)C(=O)OC1(C)CC (stereo unspecified)	-8.7
Cc1ccc2cc3cc(C(=O)NC4CCCC4)oc3nc2c1	12.6
CN1C(=S)SC(N(O)C(=O)Nc2ccccc2)C1(C)C (stereo unspecified)	42.7*
COc1ccc(N2CCN(C(=O)CCc3nc(-c4ccccc4F)no3)CC2)cc1	-42.0
O=C(O)c1nc2ccccc2c(C(=O)O)c1-c1ccc(OCc2ccc(F)cc2)cc1	-9.0
CSc1nc2c(oc3ccc(Cl)cc32)c(=O)n1CC1CCCO1 (stereo unspecified)	8.2
O=[N+]([O-])c1ccc(Cl)c(S(=O)(=O)Nc2ccccn2)c1	-0.6
COc1ccccc1NC(=O)c1c(NC(=O)c2ccc([N+](=O)[O-])cc2)sc2c1CCCCC2	4.2
O=C(O)CC(C(=O)OCC1CCCO1)N1CCOCC1 (stereo unspecified)	-6.2
CCCOc1ccc(/C(O)=C2/C(=O)C(=O)N(CCN(C)C)C2c2ccc(O)c(OC)c2)cc1 (stereo unspecified)	-0.6
Cc1c(C(=O)NCc2cccs2)oc2ccc(S(=O)(=O)N3CCOCC3)cc12	-1.9
Fc1ccccc1C1C=C(c2ccc(Br)s2)Nc2nc3ccccc3n21 (stereo unspecified)	-107.1
Cc1ccc(N2C(=O)c3cccc4c(Cl)ccc(c34)C2=O)cc1	-34.9
Cc1ccc(N=C2C(=O)Nc3ccccc32)cc1	-4.5
Nc1ccccc1N1CCCCC1	-8.2
COc1ccc(N2C(=O)C3C4C=CC(C3C2=O)C2C3C(=O)N(c5ccc(OC)cc5)C(=O)C3C42)cc1 (stereo unspecified)	-0.9
O=C1C2C3C=CC(C2C(=O)N1c1ccc(O)cc1)C1C2C(=O)N(c4ccc(O)cc4)C(=O)C2C31 (stereo unspecified)	63.7*
COc1ccc(NC(=O)Cn2c3ccccc3c(=O)c3cc(C)ccc32)cc1Cl	-2.9
COc1ccc(-c2ccc3c(N)c(C(=O)Nc4ccc5c(c4)OCCO5)sc3n2)cc1	-3.4
Cc1ccc2cc3cc(C(=O)N4CCN(C5CCCCC5)CC4)oc3nc2c1	16.7
SMILES	14-3-3g Raf
Cc1ccc2cc3cc(C(=O)N4CCN(c5ccc(F)cc5)CC4)oc3nc2c1	67.0*
O=C(NCc1ccc(F)cc1)C(Sc1ccccc1)c1ccccc1 (stereo unspecified)	-0.7
CCCn1c(SCc2ccc(C)cc2)nc2c1c(=O)[nH]c(=O)n2C	-0.4
COc1ccc(CSc2nc(N)c3c4c(sc3n2)CCCC4)cc1	-3.5
Cc1c(C(=O)NC2CCCCC2)sc2nc(SCC#N)n(CCc3ccccc3)c(=O)c12	-5.0
N#Cc1c(N=Cc2ccc([N+](=O)[O-])s2)sc2c1CCCC2	63.0*
CCSc1nnc2c(n1)OC(c1ccc(CC)cc1)Nc1ccccc1-2 (stereo unspecified)	18.2
CCC(=O)N1CCc2cc(S(=O)(=O)CCC(=O)Nc3ccc(Br)c(C)c3)ccc21	-15.0
O=C(NCc1ccc(Cl)cc1)c1c(O)c2c([nH]c1=O)CCCC2	-0.4
O=C1c2cccc3c(NCCO)ccc(c23)C(=O)N1CCO	8.5
CCc1ccc(S(=O)(=O)N=C2C=C(Nc3ccc(C(=O)OC)cc3)C(=O)c3ccccc32)cc1	32.5*
O=CN1CCC(=O)Nc2ccc(Br)cc21	-1.0
CCOc1ccc2[nH]c(=O)c(CN(CC3COCCO3)C(=O)C3CC3)cc2c1 (stereo unspecified)	39.5*
CC(Cl)=CCc1c(C)nc2ccc(Br)cc2c1Cl	-7.2
O=C1c2cccc3c([N+](=O)[O-])ccc(c23)C(=O)N1c1ccccc1	4.2
Cc1c(C(=O)NCc2ccco2)oc2ccc(S(=O)(=O)N3CCOCC3)cc12	-0.7
COC(=O)CSc1ccc2c3c(cccc13)C(=O)c1ccccc1-2	20.2
O=C(O)c1cc(-c2ccco2)[nH]n1	5.3
CCCCSc1nnc2c(n1)OC1(CCCC1)Nc1ccccc1-2	116.9*
Cc1ccc(C2/C(=C(\O)c3ccc(Cl)cc3)C(=O)C(=O)N2c2ccccn2)cc1 (stereo unspecified)	-8.7
CSc1nnc2c(n1)OC(c1ccccc1O)Nc1ccccc1-2 (stereo unspecified)	0.7
O=C(NCc1ccccc1P(=O)(c1ccccc1)c1ccccc1)c1ccco1	-2.3
Oc1ccc(NCc2cccs2)cc1	52.1*
COc1cc(C=Nc2ccc(O)cc2)ccc1OC(=O)CC1SC(=O)NC1=O (stereo unspecified)	103.3*
O=C(O)c1cccnc1SC1CC(=O)N(c2ccc([N+](=O)[O-])cc2)C1=O (stereo unspecified)	-4.8
O=C1c2cccc3c(N4CCCCC4)ccc(c23)C(=O)N1CCCO	-17.9
